# Bioassay records (PubChem)
# Cy5 interf NS3h: counter-screen for HCV NS3 helicase inhibitors: fluorescence interference; actives 6% (n = 16,000); fluorescence interference ratio at 100 µM; Cy5-dT15 DNA with NS3h; actives lie on both sides; signal over control mean, under 1 quenches;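 active means compound fluorescence over control fluorescence at most 0.8, a quencher, or at least a set upper limit, an enhancer; inactive means ratio between 0.8 and the set upper limit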
# NS3h inh CB: hepatitis C NS3 helicase inhibition, primary screen; inhibition, % at 100 µM; actives 1.6% (n = 16,000); NS3h Cy5-dT15 DNA binding, fluorescence polarization;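 active means inhibition above the average over every tested compound plus 3 SD, cut at about 40% in these data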
# * = called active by the depositor. Only some compounds are listed: those with a hit (about 6.8% of all), similar ones and a draw of the others.
SMILES,Cy5 interf NS3h,NS3h inh CB
O=C(Oc1ccccc1C(=S)N1CCOCC1)c1ccc(Br)cc1,1.05,-2.9
O=C(NC(NC(=S)Nc1ccccc1[N+](=O)[O-])C(Cl)(Cl)Cl)c1ccco1 (stereo unspecified),0.705*,12.4
COCCNC(=O)c1cc2n(n1)C(C(F)(F)F)CC(c1ccc(F)cc1)N2 (stereo unspecified),1.03,1.7
COc1ccc(/C=C(\C#N)c2nn(-c3ccccc3)c(N)c2C#N)cc1[N+](=O)[O-],0.791*,-29.9
Cc1ccc(Nc2nc(-c3ccc(-c4ccccc4)cc3)cs2)cc1,0.977,-6.0
CC(=O)N(/C=C1\Sc2ccccc2C1=O)c1ccc(C)cc1,1.1,7.8
CCN1C(=O)/C(=C\c2cc(OC)ccc2OC)SC1=S,0.759*,8.7
COc1ccccc1C/C(N)=N\OC(=O)c1ccc(I)cc1,0.964,2.3
CCOC(=O)CC(O)(c1ccccc1)C(F)(F)C(F)F (stereo unspecified),0.749*,7.7
COc1ccc(C2CC(C(F)(F)F)n3nc(C(=O)O)cc3N2)cc1OC (stereo unspecified),0.646*,-0.6
CC(C)(C)c1ccc(-c2cc(-c3cc(Cl)ccc3O)[nH]n2)cc1,0.881,2.8
O=C(NC(=S)Nc1ccc(Br)cn1)c1ccc(Cl)cc1,1.09,-1.3
CCOC(=O)Cc1cc(-c2ccccc2)nc2ccc3ccccc3c12,1.02,2.5
COc1cc2c(cc1NC(=O)c1ccccc1OC)oc1ccccc12,0.954,0.3
Cc1cc(OCC(=O)Nc2ccc(F)c([N+](=O)[O-])c2)ccc1Cl,1.2*,-0.3
Clc1ccccc1Cc1noc(-c2ccccc2Cl)n1,0.918,2.2
CCC(=O)Nc1ccc2oc(-c3ccc4ccccc4c3)nc2c1,1.02,-3.8
CCCCNC(=O)/C(=C/c1ccc(-c2cccc([N+](=O)[O-])c2)o1)NC(=O)c1ccc(OC)cc1,0.992,12.1
O=C1/C(=C\c2ccsc2)SC(=S)N1c1cccc(C(F)(F)F)c1,1.02,13.6
CC(C)(C)C1=NN(C(=O)c2ccc([N+](=O)[O-])cc2)C(O)(C(F)(F)F)C1 (stereo unspecified),0.672*,15.0
CCCCOC(=O)c1ccc(NC(=O)c2ccc(-c3cccc([N+](=O)[O-])c3)o2)cc1,1.07,4.1
O=C(NN1C(=O)c2ccccc2C1=O)c1ccc2c(c1)C(=O)N(c1nccs1)C2=O,1.04,2.3
CCc1ccc(OCC(=O)Nc2ccc(O)c(-c3nc4cc(C)ccc4o3)c2)cc1,1.1,-21.0
CCOc1ccc(NC(=O)/C(=C/c2ccccc2)c2ccccc2)cc1,0.672*,15.2
COc1cccc(C2NC(=S)NC(C)=C2C(=O)Nc2ccc(Br)cc2)c1OC (stereo unspecified),0.982,3.8
SMILES,Cy5 interf NS3h,NS3h inh CB
C/C(=N/NC(N)=O)C1CC1(C)C(C)(C)C (stereo unspecified),1.03,44.1*
COc1ccc(N(CC(=O)NCc2ccccc2)S(=O)(=O)c2ccc(C)cc2)cc1,1.07,5.1
CCOc1ccc(NC(=O)/C=C/c2ccccc2)cc1,1.08,21.4
O=C(NC(=S)Nc1ccc([N+](=O)[O-])cc1Cl)c1ccco1,0.933,2.3
Cc1cc(C)c(-n2c(O)c(C=C3C=Nc4ccccc43)c(=O)[nH]c2=O)c(C)c1,1.01,3.1
COc1ccc(C2Nc3ccccc3C(=O)N2Cc2ccco2)cc1CSc1ccccn1 (stereo unspecified),0.983,2.2
Cc1ccc(CC2C(=O)N(c3ccc([N+](=O)[O-])cc3)C(=O)C2C)cc1 (stereo unspecified),1.11,7.8
COC(=O)C1=C(C)N(c2ccc(C)c(C)c2)/C(=C/c2ccc(OC)cc2)C1=O,0.867,16.4
CN(Cc1ccccc1)C(=O)c1nn2c(C(F)(F)F)cc(-c3ccccc3)nc2c1Cl,0.61*,7.7
O=C1C=CC(=NS(=O)(=O)c2ccc(Cl)cc2)C=C1,0.962,19.3
CC(=O)Nc1sc2c(c1C(=O)Nc1ccccc1C)CCC2,0.935,-4.2
Cc1ccc(S(=O)(=O)N2CCN(C3CC4CCC3C4)CC2)cc1 (stereo unspecified),0.931,-19.9
COc1cccc(NC(=O)CSc2nc3ccccc3o2)c1,0.666*,11.5
COc1cc(/C=C2\NC(=S)NC2=O)ccc1Oc1ccc([N+](=O)[O-])cn1,0.831,12.1
COc1ccc(C(=O)/C=C/Nc2ccc(Cl)cc2[N+](=O)[O-])cc1OC,0.223*,0.0
CC1=NN(c2ccc(C)c(C)c2)C(=O)/C1=C/c1ccc([N+](=O)[O-])o1,0.675*,20.4
O=C(Nc1ccc(F)cc1)c1ccc([N+](=O)[O-])cc1,1.05,-10.7
Cc1ccc(NC(=S)NC(=O)C(=O)Nc2ccccc2)cc1,0.715*,10.5
COc1ccc(Br)cc1/C=C1/SC(=S)N(Cc2ccccc2)C1=O,0.688*,1.2
CC(=O)Nc1ccc(S(=O)(=O)NNC(=O)c2ccccc2Cl)cc1,0.746*,15.0
Cc1ccc2oc(C(Cl)(Cl)Cl)cc(=O)c2c1,0.598*,-2.5
COc1ccc(OC)c(C2C(=C(O)c3ccccc3)C(=O)C(=O)N2Cc2cccnc2)c1 (stereo unspecified),1.06,-13.0
O=C(Nc1ccccc1)Nc1ncccn1,0.784*,11.5
O=C(O)CN1C(=O)/C(=C/c2ccccc2OCc2ccc([N+](=O)[O-])cc2)SC1=S,1.12,24.5
CCN1C(=O)/C(=C\c2cc(Br)ccc2OCc2ccccc2)SC1=S,1.14,-0.3
SMILES,Cy5 interf NS3h,NS3h inh CB
O=C(Nc1ccc(Cl)cc1Cl)c1ccccc1F,1.06,2.2
COc1ccc(NC(=O)/C(C#N)=C/c2ccc(-c3ccc(Cl)cc3)o2)cc1,1.05,13.5
Cc1c(C(=O)Nc2ccc([N+](=O)[O-])cc2)cnn1-c1ccccc1,0.578*,5.0
Cc1ccc(C2CC(C(F)(F)F)n3ncc(C(=O)N(Cc4ccccc4)Cc4ccccc4)c3N2)cc1 (stereo unspecified),0.942,8.3
COc1ccc(NC(=O)C(=O)NCc2ccco2)cc1Cl,1.05,-7.2
Cc1ccc(NC(=O)/C(=C/c2ccccc2)c2ccccc2)cc1C,0.654*,14.2
O=C(/C=C/c1ccco1)Nc1cc(Cl)ccc1C(=O)O,0.9,62.8*
O=c1[nH]c(=O)n(-c2cccc(C(F)(F)F)c2)c(O)c1C=C1C=CC=N1,0.97,27.0
O=c1/c(=C/c2ccc(C(F)(F)F)cc2)sc2nc3ccccc3n12,1.1,12.9
O=C1NC(=S)N(c2ccccc2)C(=O)/C1=C/c1ccc(O)c(Cl)c1,1.24*,10.0
CCOc1ccc(NC(=O)c2cc(Cl)ccc2Cl)cc1,1.06,9.1
COc1ccc(NC(=O)/C=C/c2ccccc2Cl)c([N+](=O)[O-])c1,1.04,7.8
O=C(CN(c1cccc(Br)c1)S(=O)(=O)c1ccccc1)Nc1cccc(Cl)c1,1.02,6.1
COc1ccc(-c2nn3c(-c4ccc(OC)c(OC)c4)nnc3s2)cc1OC,1.27*,9.6
Cc1sc(NC(=O)c2ccc(F)cc2)c(C(=O)O)c1C,0.698*,14.1
CC(C)(C)N1C(=O)NC(=O)C(=Cc2ccc([N+](=O)[O-])s2)C1=O,0.883,39.8
COc1cc(C2C3=C(CC(C)(C)CC3=O)OC3=C2C(=O)CC(C)(C)C3)cc(I)c1O,1.12,7.3
